From PubChem BioAssay (NCI)
Several values for one entry are separate records, joined by “and”; a condition that tells them apart may be missing. Equal values may be shown once. About 83,000 compounds went through this panel and 20% of them were active in at least one assay; those are over-represented in the sample as a whole.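 In brief: 96-well plates, 48 h treatment, single concentration, percent growth endpoint.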 Values without a mark were called inactive. Activity calls are given as the source filed them.

Tested on: HCT-15 colon
Assay: NCI-60 one-dose screen, 48 h (100 = growth as untreated, 0 = no growth, -100 = all killed)
Settings: 10 µM unless noted
Experimental: Growth inhibition of the HCT-15 human tumor cell line is measured as a screen for anti-cancer activity. Cells are grown in 96 well plates and exposed to the test compound for 48 hours. Compounds are tested at a single concentration, which is 10^-5 M for most compounds. The reported endpoint is percent growth (GI% or GIPRCNT), where numbers from 0 - 100% represent growth inhibition, and numbers from -100% - 0 represent cell death. For example, a value of 40 represents 60% growth inhibition. A value of 0 means no net growth occurred over the course of the experiment. A value of -40 indicates 40% of cells at the beginning of the experiment died by the end of the experiment. A value of -100 means all cells are dead at the end of the experiment.
NCI-60 Human Tumor Cell Lines Screen was performed using the standard one-dose NCI protocol, which is described in more detail at https://dtp.cancer.gov/discovery_development/nci-60/default.htm.
Compounds with GIPRCNT values below 10 were considered active. Activity score was based on GIPRCNT using the following formula: […]
Score is 0 for GIPRCNT values of 100 or above, 50 for GIPRCNT values of 0, and 100 for GIPRCNT values of -100.

Row | Structure (SMILES) | growth
1 | N#CC(C#N)N=Nc1ccc(Cl)cc1 | 15.1%
2 | Cc1cc(-c2cc(C)c(O)c(C)c2)cc(C)c1O | 70.8%
3 | CCN(CCNS(C)(=O)=O)c1ccc(N)c(C)c1 | 71.5% and 106%
4 | CC(C)C(C)(C)c1ccc(O)cc1 | 105%
5 | CC(=O)Nc1ccc(S(N)(=O)=O)cc1 | 107% and 93.5%
6 | O=C1OC(c2ccccc2)=N/C1=C\c1ccccc1 | 105%
7 | O=C(O)/C=C\C(=O)Nc1cccc2ccccc12 | 102% and 96.9%
8 | Brc1ccc(SSc2ccc(Br)cc2)cc1 | 77.3%
9 | Cc1ccc(=O)[nH]n1 | 110% and 105%
10 | Cn1cnc([N+](=O)[O-])c1Sc1ncn[nH]1 | 107%
11 | CN(C)c1ccc(/C=C\C(=O)c2ccccc2)cc1 | 83.3% and 66.5% and 72%
12 | Fc1ccc([I+]c2ccc(F)cc2)cc1 | 94.3%
13 | O=C(/C=C/c1ccccc1)c1ccccc1 | 86.3%
14 | O=c1n(CC2CO2)c(=O)n(CC2CO2)c(=O)n1CC1CO1 (stereo not given) | 75.9%
15 | CCCCOC(=O)/C=C\C(=O)NC(N)=O | 90.8%
16 | COc1cc(C(O)C2C(=O)OCC2C2(c3ccc4c(c3)OCO4)SCCCS2)cc(OC)c1OC (stereo not given) | 96.6%
17 | C/C(=C\c1ccccc1)c1ccccn1 | 103%
18 | O=C(CO)C(O)C(O)C(O)C(O)CO (stereo not given) | 103%
19 | CC(C)NC(=O)N/C=C(\C#N)C(N)=O | 101%
20 | CC(C)(O)C(=O)O | 105%

Row | Structure (SMILES) | growth
21 | CC(=O)NCC(=O)c1ccc([N+](=O)[O-])cc1 | 111%
22 | Nc1nc(N)c2[nH]cnc2n1 | 107%
23 | OC1COC(OCc2ccccc2)C(O)C1O (stereo not given) | 98%
24 | NC(=O)NCCCC(N)C(=O)O (stereo not given) | 109%
25 | c1ccc2c(c1)OC1OC2Oc2ccccc21 | 98.1%
26 | O=[N+]([O-])c1cccc(SSc2cccc([N+](=O)[O-])c2)c1 | 91.9%
27 | CC1CCC(C(C)C)C(NNC(N)=O)C1 (stereo not given) | 112%
28 | Nc1ncnc2c1ncn2C1OC(COP(=O)(O)O)C(O)C1O (stereo not given) | 109%
29 | Cc1ccc(S(=O)(=O)c2ccccc2)cc1 | 30.5%
30 | COc1ccc(N/C=C/C2=[N+](C)c3ccccc3C2(C)C)c(OC)c1 | 99.3%
31 | Nc1ccc2c(O)cc(S(=O)(=O)O)cc2c1 | 104% and 105%
32 | ClCCOCCOc1ccc(C2CCCCC2)cc1 | 105%
33 | O=c1[nH]cnc2c1ncn2C1OC(CO)C(O)C1O (stereo not given) | 135% and 124% and 110%
34 | C#CCOC(=O)Nc1ccccc1 | 99.6%
35 | COc1ccc(C(=O)CC(c2ccccc2)C(C#N)c2ccccc2)cc1 (stereo not given) | 96.5%
36 | O=C1CSC2=NCCN12 | 107% and 97.2%
37 | CCc1cc(C)cc(O)c1 | 111%
38 | CN(C)CC1CCCCCC(CN(C)C)C1=O (stereo not given) | 7.44% (active)
39 | CCOC(=O)c1c(C)cc(=O)oc1C | 102%
40 | O=C(Cc1ccccc1)c1ccc(O)c(Cl)c1 | 13.9%
